Assay results from PubChem BioAssay AID651704 (Broad Institute, 2012).
Hit rate of the full screen: of about 350,000 compounds, about 1,600 (0.46%) were called active. Shown is part of a subset that was picked to be rich in actives. A number with no mark means an inactive call.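 How the source made its calls: active means every replicate reaching a set inhibition limit, whatever the replicate mean (cut at about 25% in these data); inconclusive means mean inhibition reaches that limit but some replicates miss it; inactive means the rest.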

Target: Protein AF-9 (Homo sapiens) (UniProt P42568)
Sequence (P42568 whole entry, looked up): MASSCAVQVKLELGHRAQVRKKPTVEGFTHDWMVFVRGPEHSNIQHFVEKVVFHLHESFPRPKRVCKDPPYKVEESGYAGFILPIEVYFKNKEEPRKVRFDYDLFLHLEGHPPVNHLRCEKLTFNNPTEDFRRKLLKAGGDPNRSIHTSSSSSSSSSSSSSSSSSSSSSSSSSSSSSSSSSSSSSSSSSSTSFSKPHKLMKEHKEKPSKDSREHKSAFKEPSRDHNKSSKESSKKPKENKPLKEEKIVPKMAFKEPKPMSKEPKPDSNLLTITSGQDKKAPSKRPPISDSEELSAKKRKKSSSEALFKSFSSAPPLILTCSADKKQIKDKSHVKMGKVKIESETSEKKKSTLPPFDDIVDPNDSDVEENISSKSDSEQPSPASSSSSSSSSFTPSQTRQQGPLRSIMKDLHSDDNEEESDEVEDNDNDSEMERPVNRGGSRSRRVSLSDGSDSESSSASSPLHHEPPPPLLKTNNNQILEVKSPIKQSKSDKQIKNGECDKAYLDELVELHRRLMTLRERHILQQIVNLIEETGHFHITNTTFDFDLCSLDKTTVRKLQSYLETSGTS
Test: inhibitors of AF4 peptide binding to AF9, primary screen, biochemical, AlphaScreen, biotin-AF4 peptide, FLAG-AF9, single point (AID 651704);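 further: 0% = plate neutral control median and 100% = total signal loss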
Conditions: at 10 µM, hits give high values

SMILES | inhibition
Cc1cc2ccccn2c1C(C[N+](=O)[O-])c1c(F)cccc1Cl (stereo not given) | 25.5% (active)
C[C@@H]1CN([C@H](C)CO)C(=O)CCCn2cc(nn2)CO[C@@H]1CN(C)C(=O)Oc1cccc2ccccc12 | -0.246%
CCOc1cccc(=NC2CCCCC2)c2c(C)[nH]c(C)c12 | 31.5% (active)
Cc1ncoc1C(=O)NCC1=C(c2cccc3ccccc23)C[C@@H]2CC[C@H]1N2Cc1ccco1 | 3.14%
O=C(O)[C@@H]1[C@@H](CO)[C@@H]2Cn3c(ccc(-c4ccccc4F)c3=O)[C@H]1N2C(=O)c1cccnc1 | 1.92%
O=c1[nH]c2ccccc2n1C1CCN(C(c2ccnc3ccccc23)c2nnnn2Cc2ccccc2)CC1 (stereo not given) | -0.349%
O=C1NC(=O)N(Cc2ccco2)C(=O)/C1=C\c1cccn1CCOc1ccccc1 | -1.69%
O=C(O)COc1ccccc1/C=C1\C(=O)NC(=O)N(CCC2=CCCCC2)C1=O | 51.4% (active)
COc1ccc2c(c1)NP(=S)(c1ccccc1)N2 (stereo not given) | -0.621%
COC(=O)[C@H]1[C@H](CO)[C@H]2Cn3c(ccc(-c4ccccc4F)c3=O)[C@@H]1N2C(=O)C1CCC1 | 1.06%
CCn1cc(CN2CCCC(C(=O)c3cccc(C(F)(F)F)c3)C2)cn1 (stereo not given) | 0.062%
O=C(NC[C@@H]1CC[C@H]2NC[C@H]2O1)C1CCCC1 | -2.73%
O=c1[nH]c2ccccc2n1C1CCN(C(c2ccccc2)c2nnnn2Cc2ccccc2)CC1 (stereo not given) | 2.84%
CSCCC(c1nnnn1C(C)(C)C)N1CCC(n2c(=O)[nH]c3ccccc32)CC1 (stereo not given) | 14%
O=C1NC(=O)N(CCc2ccc(F)cc2)C(=O)/C1=C/C=C/c1ccccc1 | 7.75%
COC(=O)C1=C(c2ccc(OCc3ccccc3)cc2)C[C@@H]2CC[C@H]1N2C(=O)NCc1ccc(Cl)cc1 | -0.419%
O=C1NCN(c2ccccc2)C12CCN(C(c1cccs1)c1nnnn1C1CCCCC1)CC2 (stereo not given) | 8.26%
CCC1(C)CC(CCNCc2ccc(N(C)C)cc2)(c2ccc(F)cc2)CCO1 (stereo not given) | 28.4% (active)
CCOC(=O)[C@]12Cc3cc(OC)ccc3[C@H]1N(C(C)C)C(=O)c1ccccc12 | -1.49%
CC(C)CN1Cc2cc(N3CCCCC3)ccc2-n2nncc2C1 | 6.47%
